Source: PubChem BioAssay AID652190 (Johns Hopkins Ion Channel Center, 2013)
A number with no mark means an inactive call.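 Rule for the calls: active = peak inhibition above 30% at some tested dose, together with a fitted dose response curve; inactive = no inhibition at all doses, or no curve obtained.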

The molecules below were run against Inward rectifier potassium channel 2 (Mus musculus) (UniProt P35561) (assay: Kir2.1 channel inhibition, specificity check, SAR follow-up, selectivity assay for TASK1 inhibitor project, cell-based, FluxOR thallium flux, HEK293, CRC (AID 652190)). Conditions: Kir2.1-expressing cells; series mostly up to 30 µM; fluorescence ratio, lower = inhibition: at the top concentration.
Chain of Inward rectifier potassium channel 2 (Mus musculus) (P35561 whole entry, looked up): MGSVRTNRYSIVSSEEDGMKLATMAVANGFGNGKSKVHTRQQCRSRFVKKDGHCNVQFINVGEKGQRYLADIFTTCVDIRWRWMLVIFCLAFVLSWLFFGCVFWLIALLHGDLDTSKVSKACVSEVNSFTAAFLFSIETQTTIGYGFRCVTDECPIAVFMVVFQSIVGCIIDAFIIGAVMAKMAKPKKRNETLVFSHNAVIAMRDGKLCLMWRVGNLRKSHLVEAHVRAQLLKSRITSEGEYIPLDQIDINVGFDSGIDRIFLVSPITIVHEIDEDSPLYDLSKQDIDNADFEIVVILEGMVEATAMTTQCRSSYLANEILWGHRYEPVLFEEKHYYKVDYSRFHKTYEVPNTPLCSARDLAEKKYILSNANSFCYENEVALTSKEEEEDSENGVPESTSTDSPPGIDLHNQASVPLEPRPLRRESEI

| Compound | fluorescence ratio, lower = inhibition |
| --- | --- |
| COc1ccc(F)cc1C(=O)Nc1cccc(NC(=O)c2cccc(C)c2)c1 | 1.44 |
| COc1ccccc1C(=O)Nc1cc(NC(=O)c2cccc(C)c2)ccc1F | 1.34 |
| COc1ccc(CC(=O)NCc2ccccc2-c2ccccc2C(=O)NCc2ccc(F)cc2F)cc1 | 1.35 |
| Cc1cccc(C(=O)Nc2cccc(NC(=O)c3cccc(F)c3)c2)c1 | 1.4 |
| COc1ccccc1C(=O)Nc1cccc(NC(=O)c2cccc3ccccc23)c1 | 1.82 |
| COc1cnccc1C(=O)Nc1cccc(NC(=O)c2cccc(C)c2)c1 | 1.23 |
| CC(C)c1ccccc1C(=O)Nc1cccc(NC(=O)c2ccccc2OC(F)(F)F)c1 | 1.83 |
| CC(C)Oc1ccccc1C(=O)Nc1cccc(NC(=O)c2ccccc2OC(F)(F)F)c1 | 1.86 |
| CCCC(=O)C1CCN(c2ncnc3c2CN(C(=O)c2ccc(-c4ccccc4)cc2)CC3)CC1 | 1.51 |
| COc1c(F)cccc1C(=O)Nc1cccc(NC(=O)c2cccc(C)c2)c1 | 1.33 |
| COc1ccccc1C(=O)Nc1cc(NC(=O)c2ccccc2C(C)C)ccc1F | 1.84 |
